# Compound activity from PubChem.
# mTORC1 inh – Acumen qHTS Assay for Inhibitors of the mTORC1 Signaling Pathway in MEF (Tsc2-/-, p53-/-) Cells: Sytravon. Tsc2-/- p53-/- MEF, phospho-rpS6 immunofluorescence/PI, 24 h. Potency, µM (series often up to 38.3 µM), actives largely listed as inhibitors. 44,000 tested, 0.78% active; also: nearly all actives have a fitted effect of over 50% in size
#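 Cell-based qHTS: Tsc2-/- p53-/- MEF, 24 h cpd, 37 °C; fix/perm, anti-phospho-S6 Alexa-488 + PI; Acumen 488 nm scan; pS6/PI ratio, % positive cells; rapamycin 7.5 nM = inhibition ref; PI count = viability.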
# NTMT1 inhibitor – Primary qHTS for Inhibitors of N-terminal methyltransferase 1 (NTMT1): MTaseGlo Assay | N-terminal Xaa-Pro-Lys N-methyltransferase 1 (Homo sapiens), Q9BV86 | NTMT1 MTase-Glo SAH luminescence, purified enzyme | Potency, µM (doses to about 114 µM), usual class: inhibitors | 59,000 tested, 2.5% active | AID 1645870, 2021; also: nearly all actives have a fitted effect of over 65% in size
# PMP22 txn prim – Cell-based coincidence reporter assay to measure PMP22 gene transcription in S16 Pmp22-F2sN cells - Primary screen; S16 Pmp22-F2sN Schwann cells, FLuc/NLuc coincidence luminescence, 24 h; Potency, µM (titrated, usually from 57.5 µM), hits mostly inhibitors; 43,000 tested, 2% active; active = clear falling dose curves in both reporters; inconclusive = both reporters move, but less clearly or upward; inactive = either reporter flat; the % is the NLuc reporter signal
#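 Rat S16 Pmp22-F2sN cells, 500-1,000/well in phenol red-free DMEM + 10% FBS, compound-treated 24 h (37C, 5% CO2). Luminescence: FLuc read, Stop&Glo added, NLuc read.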
# GALC G270D act – A Novel Cell-Based Assay to Identify Small Molecules for B -Galactocerebrosidase | P54803 | 145M-Twi-hGALC-G270D cells (Twitcher mouse brain line with human GALC G270D), HMU-beta-Gal fluorescence, 48 h | Potency, µM (titrated, usually from 57.5 µM), usual class: activators | 45,000 tested, 0.1% active | AID 1159614, 2016; also: nearly all actives have a fitted effect of over 65% in size
#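 Brain-derived Twitcher mouse 145M-Twi cells stably expressing human GALC-G270D or wild-type GALC, treated live, then residual GALC activity read by fluorescence of HMU-b-Gal substrate (0.1 mM final) in citrate-phosphate buffer pH 5.2 with sodium taurocholate. Signal increase indicates enhancement.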
# S16 viability – Cell viability qHTS assay in S16 Pmp22-F2sN cells | S16 Pmp22-F2sN Schwann cells viability, CellTiter-Glo, 24 h | 43,000 tested, 0.48% active | Potency, µM (doses to about 57.5 µM), actives largely listed as cytotoxic; also: nearly all actives have a fitted effect of over 65% in size
#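 Used to flag compounds lowering reporter output through toxicity, this quantitative HTS measures ATP-based CellTiter-Glo luminescence in S16 Pmp22-F2sN Schwann cells after 24 h compound exposure at 37C.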
# SKOV3 invasion – Primary qHTS assay for Inhibitors of ovarian cancer metastasis using an organotypic tumor microenvironment (TME) model; SKOV3ip1-GFP adhesion/invasion on 3D omental model, fluorescence; Potency, µM (series often up to 45.8 µM), actives largely listed as inhibitors; AID 1963576, 2024; 46,000 tested, 0.1% active; also: nearly all actives have a fitted effect of over 65% in size
#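 Primary human omental fibroblast/mesothelial 3D culture pre-formed 48 h. SKOV3ip1-GFP cells added with compounds (0.36-46 umol/L), incubated 2 h RT/16 h 37 C, fixed; GFP cells quantified at 488/509 nm.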
# NLuc sat counter – Biochemical NLuc saturation counterscreen for small molecule modulators of PMP22 gene expression - Nano-Glo assay. shares compounds with PMP22 txn prim. Secreted NLuc enzyme (filtered S16 cell medium), Nano-Glo luminescence. Potency, µM (titrated, usually from 57.5 µM), usual class: inhibitors. 690 tested, 4% active. AID 1508638, 2021
# NLuc Km ctr – Biochemical coelenterazine-based NLuc counterscreen for small molecule modulators of PMP22 gene expression - Km assay; shares compounds with PMP22 txn prim; AID 1508639, 2021; secreted NLuc enzyme, coelenterazine luminescence, Km conditions; Potency, µM (highest dose often 57.5 µM), hits mostly inhibitors; 690 tested, 5% active
# FLuc ctr PMP22 – Biochemical FLuc counterscreen for small molecule modulators of PMP22 gene expression; Potency, µM (titrated, usually from 57.5 µM), actives largely listed as inhibitors; shares compounds with PMP22 txn prim; purified P. pyralis FLuc, luminescence, 10 min; AID 1508640, 2021; 690 tested, under 10 active
# Target sequence (P08659 whole entry, looked up): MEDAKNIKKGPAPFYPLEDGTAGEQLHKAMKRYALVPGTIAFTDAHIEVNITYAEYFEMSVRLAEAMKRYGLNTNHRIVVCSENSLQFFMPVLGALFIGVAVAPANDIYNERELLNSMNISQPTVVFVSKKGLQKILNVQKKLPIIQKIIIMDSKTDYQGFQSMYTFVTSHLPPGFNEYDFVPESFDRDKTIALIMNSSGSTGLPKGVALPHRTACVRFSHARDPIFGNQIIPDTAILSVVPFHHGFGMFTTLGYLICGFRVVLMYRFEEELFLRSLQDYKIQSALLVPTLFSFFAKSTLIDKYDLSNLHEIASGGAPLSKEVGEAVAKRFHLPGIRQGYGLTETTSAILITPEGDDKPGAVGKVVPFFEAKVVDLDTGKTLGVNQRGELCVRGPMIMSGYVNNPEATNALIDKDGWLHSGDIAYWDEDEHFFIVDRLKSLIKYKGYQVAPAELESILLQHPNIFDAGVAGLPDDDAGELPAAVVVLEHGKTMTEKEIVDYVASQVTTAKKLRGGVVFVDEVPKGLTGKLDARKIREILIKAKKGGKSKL
# S16 F2sN tox cnf – Cell viability qHTS assay in S16 Pmp22-F2sN cells - Confirmatory screen | shares compounds with PMP22 txn prim | S16 Schwann cells viability, CellTiter-Glo ATP luminescence, 24 h | Potency, µM (titrated, usually from 57.5 µM), most hits filed as cytotoxic | 690 tested, 7% active | AID 1508641, 2021
# PMP22 txn cnf – Cell-based coincidence reporter assay to measure PMP22 gene transcription in S16 Pmp22-F2sN cells - Confirmatory screen; S16 Schwann cells Pmp22-F2sN, dual luciferase, 24 h; shares compounds with PMP22 txn prim; Potency, µM (highest dose often 57.5 µM), most hits filed as inhibitors; 690 tested, 22% active; active = clear falling dose curves in both reporters; inconclusive = both reporters move, but less clearly or upward; inactive = either reporter flat; the % is the FLuc reporter signal
# Numbers stand for hits; n = inactive; u = inconclusive; x = no result given; [ ] = remark or other dose. Most compounds without a hit are left out; they make up all but 3.6% or so of the library. Unless noted, calls follow the shape of the dose curve; as a rule, active = well fitted curve in the direction sought with a large enough effect; inconclusive = small, poorly fitted or top-dose-only effect, or another doubt; inactive = no such curve, though single readings can be large; an effect the other way counts as inactive or inconclusive.
SMILES,mTORC1 inh,NTMT1 inhibitor,PMP22 txn prim,GALC G270D act,S16 viability,SKOV3 invasion,NLuc sat counter,NLuc Km ctr,FLuc ctr PMP22,S16 F2sN tox cnf,PMP22 txn cnf
O=C(/C=C/N1C[C@H]2C[C@@H]1CN2c1ccccn1)c1ccccc1O,x,n[4.22 µM],x,x,x,x,x,x,x,x,x
Cc1ccc(-n2ncc3c(Nc4ccc(Oc5ccccc5)cc4)ncnc32)cc1,n,n,u,n,n,n,x,x,x,x,x
COc1ccc(Cn2c(SCC(=O)N(C)Cc3ccccc3)nc3ccccc32)cc1,n,n,20µM,n,n,n,u,u,u,n,n
CCOc1ccccc1NC(=O)c1cnn2c(C(F)F)cc(-c3ccccc3)nc12,n,n,11µM,n,n,n,n,n,n,n,u
CC(=O)O[C@@H]1[C@H](O[C@@H]2O[C@@H](CO)[C@H](O)[C@H]2O)[C@@H](O[C@@H]2O[C@@H](C)[C@H](O[C@@H]3OC[C@@H](O)[C@H](O)[C@H]3O)[C@@H](O)[C@H]2O)[C@H](OC(=O)[C@]23CCC(C)(C)C[C@H]2C2=CCC4[C@@]5(C)CC[C@H](O[C@@H]6O[C@H](C(=O)O)[C@@H](O)[C@H](O)[C@H]6O[C@@H]6O[C@H](CO)[C@H](O)[C@H](O)[C@H]6O)[C@@](C)(C=O)C5CC[C@@]4(C)[C@]2(C)CC3)O[C@@H]1C (stereo not given in full),x,n[6.45 µM],x,x,x,x,x,x,x,x,x
CCc1ccc2ncc(C(=O)c3ccc(C)c(C)c3)c(N3CCC(C(N)=O)CC3)c2c1,n,n,13.4µM,n,n,n,5.44µM,7.69µM,n,n,u
O=C(CSc1nc2cc(C(=O)NC3CCCC3)ccc2c(=O)n1CC1CCCO1)c1cccc(Cl)c1 (stereo not given),n,n,14µM,n,28µM,n,n,n,n,n,u
O=S(=O)(NCCc1csc2nc(-c3ccc(Cl)cc3)nn12)c1ccc(Oc2ccccc2)cc1,n,n,13µM,n,n,n,n,n,n,n,u
CCN1CCOC(=O)C1CC(=O)Nc1cc(Cl)ccc1OC (stereo not given),u,n,18.9µM,n,u,n,n,n,n,n,u
Cc1ccc(/C=C/c2onc(C)c2S(=O)(=O)N2CCC(C(=O)NCC(C)c3ccccc3)CC2)cc1 (stereo not given),n,n,12.7µM,n,n,n,n,n,n,n,u
O=C(Nc1nnc(-c2ccco2)o1)c1ccc(C(F)(F)F)cc1,x,n,x,x,x,x,x,x,x,x,x
CCCSc1ncc(Cl)c(C(=O)Nc2ccc(S(=O)(=O)N3CCC(C)CC3)cc2)n1,n,n,u,n,n,n,x,x,x,x,x
Cc1cnc(Nc2ccc(CN3CCOCC3)cc2)nc1Nc1cccc(S(=O)(=O)NC(C)(C)C)c1,x,n,x,x,x,n,x,x,x,x,x
